SMILES strings stand for the structures. Hit rate of the full screen: of about 410,000 compounds, about 18,000 (4.4%) were called active. Inconclusive results (about 7%) are left out. Shown is part of a subset that was picked to be rich in actives. Values without a mark were called inactive. Cut-off read from the data, not from the text of the source: active = activity change below about -60%; inconclusive = no clear call, values can overlap the other calls; inactive = above about -39%.
% is set by controls: 0 for no effect and ±100 for the full control effect.

A short description of this test: qHTS Assay for inhibitors of the human cytomegalovirus (HCMV). The settings on record: HFF cells, HCMV-luciferase reporter, 72 h; at 57.5 µM; hits give low values. Summed up: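 Two-dose cell screen: HFF monolayers treated with compounds and infected with luciferase-expressing HCMV at 1 PFU/cell, 72 h at 37C, then lysed for luciferase measurement.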
(In general: Quantitative high-throughput screening tests each substance at several concentrations.)
Take `Cc1cccc(N2CCN(C(=O)c3cc4c(=O)oc5ccccc5c4s3)CC2C)c1` (stereo unspecified): the activity change, negative = inhibition was 1.15%. For the compound `COc1ccc(-c2nc3ccc(C(=O)NCc4ccc(C)cc4)cc3nc2-c2ccc(OC)cc2)cc1`, the activity change, negative = inhibition was 13.2%. With `COC(=O)c1sc2ncccc2c1-n1c(C)ccc1C`, the activity change, negative = inhibition is -10.3%. Take `CC(=O)Oc1ccc(N(C(C)=O)S(=O)(=O)c2ccc3ccccc3c2)cc1Br`: the activity change, negative = inhibition was -69.6% (active). The figure for `CC(=O)N1CCc2cc(S(=O)(=O)NC(Cc3ccccc3)C(=O)NCc3ccc(C)cc3)ccc21` (stereo unspecified) is -12.2%; for `O=C(Nc1cc(C(F)(F)F)ccc1Cl)c1ccc2c(c1)CCN2S(=O)(=O)c1ccccc1` it is -29.1%. As to `COc1cc(C(=O)Nc2ccc(OCc3cc(=O)n4cc(C)sc4n3)cc2)cc(OC)c1OC`, the activity change, negative = inhibition was 13.1%. The result for `COC(=O)c1ccccc1NC(=O)c1ccc(COc2ccccc2Cl)o1` reads 14.7%; that for `O=C(NC(Nc1nc2ccc([N+](=O)[O-])cc2s1)(C(F)(F)F)C(F)(F)F)c1ccccc1`, -103% (active); that for `Cc1ccc(-c2nnc(Nc3ccc(OCC(N)=O)cc3)c3ccccc23)cc1S(=O)(=O)NCC1CCCO1` (stereo unspecified), -19.2%. The figure for `COC(=O)c1c(NC(=O)C(C)Oc2ccc(Cl)c(C)c2)sc(C)c1C` (stereo unspecified) is 24.4%; for `O=C(Nc1nnc(C2=COCCO2)o1)c1ccc([N+](=O)[O-])s1` it is -20.1%; for `Cc1ccc(OCCn2c(CNc3ccccc3C)nc3ccccc32)cc1` it is 38%. The figure for `O=C(CCNC(=O)c1ccccc1)NN=Cc1ccc(Br)o1` is -13.4%; for `O=C(Nc1cccc(Cl)c1N1CCOCC1)c1cccnc1` it is -21.6%.

As to `Cc1ccc(NC(=O)COC(=O)C2CC2)cc1S(=O)(=O)N1CCOCC1`, the activity change, negative = inhibition was -3.87%. Turning to `COc1ccc2c(c1)C(C)=CC(C)(C)N2C(=O)Nc1ccccc1`, the activity change, negative = inhibition is -99.4% (active). For the compound `CCC(C)(C)n1nnnc1C(c1ccc(OC)c(OC)c1)N1CCN(C(=O)c2ccco2)CC1` (stereo unspecified), the activity change, negative = inhibition is -20.3%. For the compound `Cc1ccc(N(CC(=O)NCC(C)c2ccccc2)S(=O)(=O)N(C)C)cc1` (stereo unspecified), the activity change, negative = inhibition is -6.91%.

With `CCOC(=O)c1c(C)[nH]c2c1-c1ccccc1C(=O)C2=O`, the activity change, negative = inhibition is -99.7% (active). Take `CCCCN(CCCNC(=O)c1cc(Nc2ccccc2OC)nc2ccccc12)c1ccccc1`: the activity change, negative = inhibition is -9.32%. The figure for `CN(NC(=O)c1ccccc1F)c1nc(C(F)(F)F)nc2ccccc12` is -62.6% (active); for `Cc1cc(C)c(-c2n[nH]c3c2C(c2ccccc2F)N(CCO)C3=O)c(O)c1` (stereo unspecified) it is 25.7%. The figure for `COc1ccc(OC)c(NC(=O)C2(C)CCN2C(=O)Cc2ccccc2)c1` (stereo unspecified) is -33.9%. The figure for `CCOC(=O)c1ccc(NC(=O)CCS(=O)(=O)c2ccc3c(c2)oc(=O)n3C)cc1` is 0.775%; for `CCN1C(=O)c2ccccc2Sc2ccc(NC(=O)Cc3ccc(OC)cc3)cc21` it is 11.2%. With `COc1cccc(NC(=O)C2C(c3ccccc3)C2(Cl)Cl)c1` (stereo unspecified), the activity change, negative = inhibition is -32.5%. For the compound `CCc1nnc(SCc2c(F)cccc2Cl)c2cc3sccc3n12`, the activity change, negative = inhibition was -67.2% (active).

Regarding `Cn1c(N)c(C(=O)COC(=O)c2ccc3ccccc3c2)c(=O)n(C)c1=O`, the activity change, negative = inhibition is 7.39%. The figure for `Cc1cc(C)nc(N2C(=O)CC(Cc3ccccc3)C2=O)n1` (stereo unspecified) is -1.22%. The figure for `COc1ccc(C(C#N)=C2C=CC(=NO)c3ccccc32)cc1` is -90.8% (active); for `COc1ccc(N2CCN(C3=NS(=O)(=O)C(c4cccc(Br)c4)=C3C)CC2)cc1` it is -29.4%; for `CCOC(=O)CN(C(=O)COc1nc(C)cc(C)c1C#N)c1ccc(Cl)cc1` it is -1.87%. The result for `Cc1ccccc1-c1nc2cc(NC(=O)c3cccc(OCCC(C)C)c3)ccc2o1` reads -15.9%; that for `Cc1ccc(CN2CCCn3nc(C(=O)NCc4ccccc4Cl)cc3C2=O)cc1`, -16.2%; that for `COc1ccc(S(=O)(=O)Nc2cc(C)on2)cc1NC(C)=O`, 61.3%.

For `COc1ccc(S(=O)(=O)N/N=C\c2ccc(OC)c(COc3ccc(C)cc3[N+](=O)[O-])c2)cc1`, the activity change, negative = inhibition is 12.7%.

In the case of `O=C(COC(=O)c1cc([N+](=O)[O-])ccc1NCc1ccccc1)NC1CCCCC1`, the activity change, negative = inhibition is -19.2%. The figure for `Cc1ccc(S(=O)(=O)Nc2ccc(F)c(S(=O)(=O)N3CCOCC3)c2)cc1` is 11.9%; for `Fc1ccccc1/C=N/Nc1cc(N2CCCCC2)ncn1` it is 76.3%; for `C/C(=N/NC(=O)CSc1ccccn1)c1ccc([N+](=O)[O-])cc1` it is 21.4%. The result for `N#C[C@]1(S(=O)(=O)c2ccccc2)C[C@@H]2ON=C(c3cccc(Br)c3)[C@@H]2C1` reads -79.5% (active). The figure for `O=C(Nc1nnc(C2CC(=O)N(c3ccc(Cl)cc3)C2)s1)c1ccco1` (stereo unspecified) is 5.75%; for `CCn1cc(C(=O)NCc2ccc(C)cc2)c(=O)c2cc(S(=O)(=O)N3CCc4ccccc4C3)ccc21` it is 7.01%. For the compound `COc1ccc(C2CC(=O)N(Cc3ccccc3C)c3c2c(C)nn3-c2nc(C)cc(C)n2)c(OC)c1` (stereo unspecified), the activity change, negative = inhibition was -22.9%.

Turning to `CCn1c2ccccc2c2nnc(SCC(=O)O)nc21`, the activity change, negative = inhibition was -4.51%. The figure for `CCOC(=O)C(Cc1ccccc1)NC(=O)CCc1c(C)nc2c(c(C)nn2-c2ccc(C)c(C)c2)c1C` (stereo unspecified) is 35.7%; for `O=C(C1CCN(Cc2ccc(Cl)cc2)CC1)N1CCN(Cc2ccc3c(c2)OCO3)CC1` it is -63% (active); for `COc1ccc(NC(=S)NCC2CCN(c3ccc(OC)cc3)C2)cc1` (stereo unspecified) it is -63.2% (active).

For `COc1ccccc1NC(=O)C1CCN(C(=O)c2ccc(C(C)(C)C)cc2)CC1`, the activity change, negative = inhibition was 28.4%. The figure for `COc1ccc(NC(=O)c2ccc3nc(C(C)C)oc3c2)cc1OC` is 6.52%; for `O=C(c1ccccc1)N1CC(=O)N2[C@@H](CO)[C@@H](c3ccc(Br)cc3)[C@@H]2C1` it is 14.7%; for `CCOC(=O)CNC(=O)/C=C/c1c(Cl)cccc1Cl` it is -12.3%.

For `O=C(Nc1c(C(=O)N2CCCCC2)cnn1-c1ccccc1)c1ccco1`, the activity change, negative = inhibition is 22.9%.

As for `CCc1cnc2c(c1SCC(=O)N1CCC(C)CC1)c(=O)n(C)c(=O)n2C`, the activity change, negative = inhibition was -18.2%. For `COc1cccc(NC(=O)c2csnn2)c1`, the activity change, negative = inhibition was 24.9%. The result for `O=C(NNC(=O)C(O)c1ccccc1)NC1CCCCC1` (stereo unspecified) reads -11.7%.

With `O=C(NNc1nc(N2CCCC2)nc(N2CCCC2)n1)c1ccccc1`, the activity change, negative = inhibition is -66.4% (active). The figure for `O=C(Nc1cc(C(F)(F)F)ccc1Cl)c1cc2nc(-c3ccc4c(c3)OCO4)cc(C(F)(F)F)n2n1` is 4.65%; for `C/C(CC(=O)NC(C)(C)C)=N\NC(=O)c1ccco1` it is 16.9%. `COc1cc(OC)cc(C2=Cc3ccccc3C(CC(=O)c3ccco3)N2c2ccc(-c3cnc(OC)nc3)cc2)c1` (stereo unspecified): the activity change, negative = inhibition is 18.6%. Consider `COc1ccccc1N(C)S(=O)(=O)c1ccc(Cl)c(C(=O)N2CCC(C(N)=O)CC2)c1`, for which the activity change, negative = inhibition is -15.9%.

Turning to `Cc1cc2n(n1)C(c1cc(C(C)(C)C)c(O)cc1O)Nc1ccccc1-2` (stereo unspecified), the activity change, negative = inhibition was -23.1%. The result for `CC[C@]12c3[nH]c4cc(CCC(=O)N(C)C)ccc4c3CCN1C(=O)[C@@H](CC(=O)NCCCN(C)C)C[C@@H]2C(=O)N1CCN(C(=O)c2ccco2)CC1` reads -18.4%. The figure for `COc1cc(CN(C(=O)c2ccccc2Br)c2ccccn2)cc(OC)c1OC` is -1.41%; for `COc1cccc(CNC(=O)CCC(=O)N2CC3CCCN3c3ccccc32)c1` (stereo unspecified) it is -5.74%; for `Cc1ccc(-c2nnc(Nc3ccc(C(=O)N(C)C)cc3)c3ccccc23)cc1S(N)(=O)=O` it is -17.4%. For the compound `COc1ccc2c(c1)c(=O)c(C(=O)c1ccccc1)cn2CC(=O)Nc1ccc2c(c1)OCCO2`, the activity change, negative = inhibition was -4.48%. The result for `CCC(=O)N1CCc2cc(S(=O)(=O)NC(CC(C)C)C(=O)NCCc3cccc(C)c3)ccc21` (stereo unspecified) reads -11.4%; that for `[O-][n+]1onc2c1CCc1[nH]c(-c3ccccc3)nc1-2`, -99.3% (active). The figure for `S=c1c2[nH]cnc2ncn1CCSc1ncnc2nc[nH]c12` is -16%.

Turning to `Cc1ccccc1CNC(=O)Cn1c(C)c2cnn(-c3ccccc3)c(=O)c2c1C`, the activity change, negative = inhibition was -13%. The result for `O=C(Cn1nc(C(F)(F)F)c2c1CCCC2)Nc1ccc(Cl)cc1` reads -105% (active); that for `Cc1ccccc1CNC(=O)c1cccc(NC(=O)c2nsc3ccccc23)c1`, 66.7%. `COC(=O)[C@]1(S(=O)(=O)c2ccccc2)C[C@@H]2ON=C(c3ccc(OC)cc3)[C@@H]2C1`: the activity change, negative = inhibition was 13.3%. The figure for `Cn1c(=O)n(Cc2c(F)cccc2Cl)c(=O)c2c1nc1n2CCN1c1ccc(F)cc1` is 17.8%. The result for `CC(C)(C(=O)Nc1ccccc1)n1cc(NC(=O)c2cc(F)cc(F)c2)cn1` reads 9.36%. In the case of `CC(C)(C)c1ccccc1NC(=O)CN1C(=O)NC2(CCCC2)C1=O`, the activity change, negative = inhibition is 19.2%.

Turning to `FC(F)(F)c1nc(-c2ccccc2)ncc1-c1nnnn1-c1ccccc1`, the activity change, negative = inhibition is -66.2% (active). As for `CCOC(=O)CNc1nc(Cl)nc(Nc2ccc(OC)cc2OC)n1`, the activity change, negative = inhibition is -6.89%.

In the case of `Cc1cc(C)c(NC(=O)CN2C(=O)c3cccnc3Oc3ccc(Cl)cc32)c(C)c1`, the activity change, negative = inhibition was 0%. The figure for `Cc1ccc(NC(=O)C(=O)NCC(c2cccnc2)N2CCOCC2)cc1` (stereo unspecified) is -12.5%; for `O=C(Nc1ccc(CSc2ccccc2)cc1)c1ccc(CN2CCOCC2)cc1` it is -79.7% (active). In the case of `COc1ccc(N(CC(=O)N/N=C/c2cccs2)S(=O)(=O)c2ccc(OC)c(OC)c2)cc1`, the activity change, negative = inhibition is 3.94%. The figure for `O=C1N=C(N2CCOCC2)S/C1=C\C=C/c1ccccc1` is -102% (active). The figure for `Cc1ccc(NC(=O)C2CCC(C(C)(C)C)CC2)cc1S(=O)(=O)N1CCOCC1` (stereo unspecified) is -25.3%.

For the origin of these results see PubChem BioAssay AID1259415 (National Center for Advancing Translational Sciences (NCATS), 2018).
